Common to all, as to test: DAPPL (digital affinity profiling via proximity ligation, sequencing); 10 mM Tris-HCl pH 7.5, 50 mM NaCl, 1 mM DTT, 4% glycerol, room temperature, 30 min; GST-TFs on glutathione beads, 16-mer random dsDNA library, 0.1% formaldehyde crosslink after washing; high values mean tight binding
For one experiment, the target named is T1, FEV (Homo sapiens, UniProt Q99581 1-238).
T1 sequence: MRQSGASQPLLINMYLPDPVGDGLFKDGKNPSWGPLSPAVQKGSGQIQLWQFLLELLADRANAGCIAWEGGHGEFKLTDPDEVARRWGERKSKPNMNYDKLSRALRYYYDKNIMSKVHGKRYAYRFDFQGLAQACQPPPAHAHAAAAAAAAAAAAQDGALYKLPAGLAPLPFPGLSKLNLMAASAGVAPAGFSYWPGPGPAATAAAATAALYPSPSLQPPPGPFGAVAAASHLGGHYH
The settings on record: protein: recombinant; tags: N-terminal GST; dsDNA, one strand shown. Summed up:
(§1)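 Binding signal is given per hexamer as its read frequency for a factor divided by its frequency in the tag-only sample. GST-fused human transcription factors were expressed in yeast, captured on glutathione beads, barcoded with DNA and pooled with that sample, then incubated with 200 nmole of a 16-mer random double-stranded DNA library in Tris/NaCl/DTT/glycerol buffer for 30 min at room temperature. The pools were then washed, crosslinked, proximity-ligated, amplified by PCR and sequenced on an Illumina NextSeq500.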

Another experiment concerns the target ETV5 (Homo sapiens, UniProt P41161 1-510). The settings on record: protein: recombinant; tags: N-terminal GST; dsDNA, one strand shown. In short, it runs like this:
as §1

The next experiment concerns the target HSF1 (Homo sapiens, UniProt Q00613 1-529). The settings on record: protein: recombinant; tags: N-terminal GST; chain copies: 3; dsDNA, one strand shown. Summed up: as §1
The target of the next experiment is T2, SPIC (Homo sapiens, UniProt Q8N5J4 1-248).
T2 sequence: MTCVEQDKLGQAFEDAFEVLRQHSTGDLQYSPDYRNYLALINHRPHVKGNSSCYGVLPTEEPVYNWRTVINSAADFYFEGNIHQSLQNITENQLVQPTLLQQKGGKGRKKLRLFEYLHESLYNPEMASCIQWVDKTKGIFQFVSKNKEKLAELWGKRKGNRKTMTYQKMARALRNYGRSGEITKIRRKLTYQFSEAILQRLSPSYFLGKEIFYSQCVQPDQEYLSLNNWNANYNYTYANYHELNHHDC
The settings on record: protein: recombinant; tags: N-terminal GST; dsDNA, one strand shown. In short, it runs like this: as §1

A further experiment has as its target ELF4 (Homo sapiens, UniProt Q99607 1-663). The settings on record: protein: recombinant; tags: N-terminal GST; dsDNA, one strand shown. Summed up:
as §1

The target in a further experiment is T3, ELK4 (Homo sapiens, UniProt P28324-2 1-405).
T3 sequence: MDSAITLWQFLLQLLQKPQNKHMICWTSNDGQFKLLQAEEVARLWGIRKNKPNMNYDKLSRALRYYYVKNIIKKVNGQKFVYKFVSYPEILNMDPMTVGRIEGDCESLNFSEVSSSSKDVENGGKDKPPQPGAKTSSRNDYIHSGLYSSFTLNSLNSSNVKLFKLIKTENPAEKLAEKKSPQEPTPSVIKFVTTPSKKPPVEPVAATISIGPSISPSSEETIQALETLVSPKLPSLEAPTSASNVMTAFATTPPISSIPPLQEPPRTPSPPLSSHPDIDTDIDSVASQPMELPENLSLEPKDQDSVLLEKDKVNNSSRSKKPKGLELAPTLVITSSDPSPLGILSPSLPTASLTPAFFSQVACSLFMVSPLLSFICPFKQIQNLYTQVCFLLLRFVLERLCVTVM
The settings on record: protein: recombinant; tags: N-terminal GST; dsDNA, one strand shown. In short, it runs like this: as §1

For a further experiment, the target named is T4, ETV2 (Homo sapiens, UniProt O00321 1-342).
T4 sequence: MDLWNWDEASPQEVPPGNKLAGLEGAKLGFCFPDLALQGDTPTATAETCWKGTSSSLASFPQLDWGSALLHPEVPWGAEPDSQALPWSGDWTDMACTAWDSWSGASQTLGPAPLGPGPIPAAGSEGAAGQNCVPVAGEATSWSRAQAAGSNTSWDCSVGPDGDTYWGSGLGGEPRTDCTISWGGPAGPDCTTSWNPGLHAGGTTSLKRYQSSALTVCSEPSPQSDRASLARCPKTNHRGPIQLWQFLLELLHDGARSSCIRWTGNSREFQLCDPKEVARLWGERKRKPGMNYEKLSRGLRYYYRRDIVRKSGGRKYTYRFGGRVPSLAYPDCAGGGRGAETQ
The settings on record: protein: recombinant; tags: N-terminal GST; dsDNA, one strand shown. In short, it runs like this:
as §1

For a further experiment, the target named is T5, ELF3 (Homo sapiens, UniProt P78545 1-371).
T5 sequence: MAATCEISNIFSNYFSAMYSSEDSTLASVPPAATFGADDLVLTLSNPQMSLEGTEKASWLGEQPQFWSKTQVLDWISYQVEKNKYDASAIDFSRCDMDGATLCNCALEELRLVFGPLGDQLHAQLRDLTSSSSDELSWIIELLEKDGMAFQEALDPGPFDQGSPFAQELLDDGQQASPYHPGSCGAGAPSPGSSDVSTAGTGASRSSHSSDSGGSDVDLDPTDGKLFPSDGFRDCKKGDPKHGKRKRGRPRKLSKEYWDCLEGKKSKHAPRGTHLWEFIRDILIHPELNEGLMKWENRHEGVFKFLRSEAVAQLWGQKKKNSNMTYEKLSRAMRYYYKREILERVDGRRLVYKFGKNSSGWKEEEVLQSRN
The settings on record: protein: recombinant; tags: N-terminal GST; dsDNA, one strand shown. Summed up:
as §1

Another experiment concerns the target CRX (Homo sapiens, UniProt O43186 1-299). The settings on record: protein: recombinant; tags: N-terminal GST; dsDNA, one strand shown. Summed up: as §1
For the next experiment, the target named is ETV1 (Homo sapiens, UniProt P50549 1-477). The settings on record: protein: recombinant; tags: N-terminal GST; dsDNA, one strand shown. Summed up:
as §1

In a further experiment the target is T6, ERF (Homo sapiens, UniProt P50548 1-548).
T6 sequence: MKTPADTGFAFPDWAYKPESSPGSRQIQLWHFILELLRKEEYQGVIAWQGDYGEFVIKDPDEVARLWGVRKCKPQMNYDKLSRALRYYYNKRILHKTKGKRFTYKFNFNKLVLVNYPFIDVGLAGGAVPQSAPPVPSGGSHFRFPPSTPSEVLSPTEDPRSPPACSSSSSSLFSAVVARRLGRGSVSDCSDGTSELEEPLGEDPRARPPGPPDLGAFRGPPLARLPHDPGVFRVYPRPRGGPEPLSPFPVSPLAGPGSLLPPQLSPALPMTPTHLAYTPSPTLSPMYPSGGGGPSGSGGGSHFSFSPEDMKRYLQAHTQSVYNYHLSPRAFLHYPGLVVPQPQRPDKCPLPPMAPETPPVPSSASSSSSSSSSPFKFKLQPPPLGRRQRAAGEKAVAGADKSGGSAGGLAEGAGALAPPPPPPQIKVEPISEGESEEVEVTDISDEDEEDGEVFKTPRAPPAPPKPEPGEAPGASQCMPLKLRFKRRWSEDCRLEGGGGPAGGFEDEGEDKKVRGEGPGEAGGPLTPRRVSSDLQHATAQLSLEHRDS
The settings on record: protein: recombinant; tags: N-terminal GST; dsDNA, one strand shown. Summed up: as §1

In the next experiment the target is T7, ETV3L (Homo sapiens, UniProt Q6ZN32 1-361).
T7 sequence: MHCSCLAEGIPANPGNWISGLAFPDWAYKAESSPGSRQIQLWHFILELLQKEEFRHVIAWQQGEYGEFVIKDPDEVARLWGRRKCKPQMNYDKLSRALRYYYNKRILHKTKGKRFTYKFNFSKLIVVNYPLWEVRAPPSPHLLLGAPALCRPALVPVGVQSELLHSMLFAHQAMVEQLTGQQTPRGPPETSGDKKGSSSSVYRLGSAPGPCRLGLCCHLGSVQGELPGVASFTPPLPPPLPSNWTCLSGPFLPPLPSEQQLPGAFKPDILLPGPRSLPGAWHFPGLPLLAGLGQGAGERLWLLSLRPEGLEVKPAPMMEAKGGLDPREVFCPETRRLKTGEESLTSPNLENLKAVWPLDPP
The settings on record: protein: recombinant; tags: N-terminal GST; dsDNA, one strand shown. Summed up:
as §1

The target in another experiment is T8, ETS2 (Homo sapiens, UniProt P15036 1-469).
T8 sequence: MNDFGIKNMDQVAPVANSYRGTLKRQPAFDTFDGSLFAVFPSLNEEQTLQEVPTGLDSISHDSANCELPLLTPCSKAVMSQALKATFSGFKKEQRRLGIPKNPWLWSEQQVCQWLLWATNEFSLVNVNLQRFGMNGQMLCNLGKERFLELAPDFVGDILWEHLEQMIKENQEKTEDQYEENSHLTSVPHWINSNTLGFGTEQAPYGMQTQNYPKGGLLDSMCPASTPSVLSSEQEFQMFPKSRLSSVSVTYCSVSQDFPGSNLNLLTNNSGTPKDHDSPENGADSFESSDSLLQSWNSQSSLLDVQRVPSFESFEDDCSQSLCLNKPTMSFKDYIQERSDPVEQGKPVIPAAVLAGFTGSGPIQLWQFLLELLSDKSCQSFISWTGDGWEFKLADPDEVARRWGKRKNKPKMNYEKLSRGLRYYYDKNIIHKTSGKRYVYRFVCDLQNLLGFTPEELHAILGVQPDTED
The settings on record: protein: recombinant; tags: N-terminal GST; dsDNA, one strand shown. Summed up:
as §1

For a further experiment, the target named is T9, SPDEF (Homo sapiens, UniProt O95238 1-335).
T9 sequence: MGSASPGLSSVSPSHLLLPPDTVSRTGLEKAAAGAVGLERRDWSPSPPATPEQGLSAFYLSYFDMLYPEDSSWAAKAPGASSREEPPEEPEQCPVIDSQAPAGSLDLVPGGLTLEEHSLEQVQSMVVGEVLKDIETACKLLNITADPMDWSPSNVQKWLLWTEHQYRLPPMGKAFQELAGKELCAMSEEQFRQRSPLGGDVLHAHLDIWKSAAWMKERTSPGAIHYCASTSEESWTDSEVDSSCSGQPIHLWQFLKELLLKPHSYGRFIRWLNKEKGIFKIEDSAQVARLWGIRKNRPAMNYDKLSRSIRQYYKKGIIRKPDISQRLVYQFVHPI
The settings on record: protein: recombinant; tags: N-terminal GST; dsDNA, one strand shown. In short, it runs like this:
as §1

Another experiment deals with T10, ETV7 (Homo sapiens, UniProt Q9Y603 1-341).
T10 sequence: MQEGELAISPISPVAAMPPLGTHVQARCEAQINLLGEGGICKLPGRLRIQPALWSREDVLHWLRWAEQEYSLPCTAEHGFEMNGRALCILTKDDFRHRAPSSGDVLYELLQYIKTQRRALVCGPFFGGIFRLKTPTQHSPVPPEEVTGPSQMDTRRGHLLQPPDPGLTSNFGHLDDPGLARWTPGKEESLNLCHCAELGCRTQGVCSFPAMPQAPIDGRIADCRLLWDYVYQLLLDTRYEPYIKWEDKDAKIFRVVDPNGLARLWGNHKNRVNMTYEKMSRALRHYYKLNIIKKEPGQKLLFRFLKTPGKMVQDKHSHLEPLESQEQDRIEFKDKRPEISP
The settings on record: protein: recombinant; tags: N-terminal GST; dsDNA, one strand shown. In short, it runs like this:
as §1

The target of the next experiment is T11, ELF5 (Homo sapiens, UniProt Q9UKW6-2 1-255).
T11 sequence: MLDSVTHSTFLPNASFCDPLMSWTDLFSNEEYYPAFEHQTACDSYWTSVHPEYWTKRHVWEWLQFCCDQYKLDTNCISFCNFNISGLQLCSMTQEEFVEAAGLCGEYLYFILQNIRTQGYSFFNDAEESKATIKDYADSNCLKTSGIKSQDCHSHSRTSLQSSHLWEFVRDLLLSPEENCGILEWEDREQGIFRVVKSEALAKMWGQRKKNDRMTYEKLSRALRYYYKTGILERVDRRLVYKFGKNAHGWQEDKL
The settings on record: protein: recombinant; tags: N-terminal GST; dsDNA, one strand shown. In short, it runs like this: as §1

A further experiment deals with T12, ETV3 (Homo sapiens, UniProt P41162-2 1-143).
T12 sequence: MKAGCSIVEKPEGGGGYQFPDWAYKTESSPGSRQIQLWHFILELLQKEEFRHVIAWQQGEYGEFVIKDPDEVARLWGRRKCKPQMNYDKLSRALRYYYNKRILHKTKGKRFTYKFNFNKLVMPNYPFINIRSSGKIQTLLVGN
The settings on record: protein: recombinant; tags: N-terminal GST; dsDNA, one strand shown. In short, it runs like this:
as §1

The next experiment concerns the target ETV6 (Homo sapiens, UniProt P41212 1-452). The settings on record: protein: recombinant; tags: N-terminal GST; dsDNA, one strand shown. Summed up:
as §1

The source of these data is article PMC7862700, “An all-to-all approach to the identification of sequence-specific readers for epigenetic DNA modifications on cytosine”.

ETV6, sequence (P41212 whole entry): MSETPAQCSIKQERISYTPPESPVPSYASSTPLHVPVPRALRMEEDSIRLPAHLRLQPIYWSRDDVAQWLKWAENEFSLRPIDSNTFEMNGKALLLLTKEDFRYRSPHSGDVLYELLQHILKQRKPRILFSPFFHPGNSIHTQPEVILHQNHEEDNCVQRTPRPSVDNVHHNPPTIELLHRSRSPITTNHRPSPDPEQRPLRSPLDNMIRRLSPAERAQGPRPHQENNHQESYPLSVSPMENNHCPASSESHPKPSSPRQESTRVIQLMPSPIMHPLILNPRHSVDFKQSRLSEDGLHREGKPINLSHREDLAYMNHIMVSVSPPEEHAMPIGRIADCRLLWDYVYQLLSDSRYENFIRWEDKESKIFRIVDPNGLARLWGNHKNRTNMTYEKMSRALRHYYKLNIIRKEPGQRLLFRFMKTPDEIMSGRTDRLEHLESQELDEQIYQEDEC
ETV5, sequence (P41161 whole entry): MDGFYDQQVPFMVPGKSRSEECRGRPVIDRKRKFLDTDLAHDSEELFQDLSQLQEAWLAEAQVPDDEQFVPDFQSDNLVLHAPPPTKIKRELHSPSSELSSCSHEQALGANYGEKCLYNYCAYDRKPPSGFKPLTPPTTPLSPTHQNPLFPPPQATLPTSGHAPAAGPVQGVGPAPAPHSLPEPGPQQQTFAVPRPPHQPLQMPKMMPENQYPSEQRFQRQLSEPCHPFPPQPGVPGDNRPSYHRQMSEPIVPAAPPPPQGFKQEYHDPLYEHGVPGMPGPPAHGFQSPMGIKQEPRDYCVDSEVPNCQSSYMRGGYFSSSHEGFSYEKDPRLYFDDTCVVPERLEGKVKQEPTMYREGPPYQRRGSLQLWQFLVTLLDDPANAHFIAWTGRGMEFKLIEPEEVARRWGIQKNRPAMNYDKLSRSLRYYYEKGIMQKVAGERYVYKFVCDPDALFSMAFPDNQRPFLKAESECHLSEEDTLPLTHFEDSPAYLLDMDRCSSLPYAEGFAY
ETV1, sequence (P50549 whole entry): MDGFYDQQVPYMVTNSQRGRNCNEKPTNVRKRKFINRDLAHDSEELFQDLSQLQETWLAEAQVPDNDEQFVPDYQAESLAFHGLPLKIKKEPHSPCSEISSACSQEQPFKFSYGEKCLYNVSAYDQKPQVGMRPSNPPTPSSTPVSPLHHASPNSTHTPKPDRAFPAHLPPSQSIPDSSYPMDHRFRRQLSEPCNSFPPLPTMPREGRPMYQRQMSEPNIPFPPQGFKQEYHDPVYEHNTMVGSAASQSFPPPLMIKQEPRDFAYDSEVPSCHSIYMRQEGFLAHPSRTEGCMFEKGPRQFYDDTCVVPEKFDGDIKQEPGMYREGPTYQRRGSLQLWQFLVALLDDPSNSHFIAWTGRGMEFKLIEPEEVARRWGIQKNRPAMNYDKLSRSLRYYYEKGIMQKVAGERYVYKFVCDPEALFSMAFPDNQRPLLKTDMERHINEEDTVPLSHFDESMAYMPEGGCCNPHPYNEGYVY
HSF1, sequence (Q00613 whole entry): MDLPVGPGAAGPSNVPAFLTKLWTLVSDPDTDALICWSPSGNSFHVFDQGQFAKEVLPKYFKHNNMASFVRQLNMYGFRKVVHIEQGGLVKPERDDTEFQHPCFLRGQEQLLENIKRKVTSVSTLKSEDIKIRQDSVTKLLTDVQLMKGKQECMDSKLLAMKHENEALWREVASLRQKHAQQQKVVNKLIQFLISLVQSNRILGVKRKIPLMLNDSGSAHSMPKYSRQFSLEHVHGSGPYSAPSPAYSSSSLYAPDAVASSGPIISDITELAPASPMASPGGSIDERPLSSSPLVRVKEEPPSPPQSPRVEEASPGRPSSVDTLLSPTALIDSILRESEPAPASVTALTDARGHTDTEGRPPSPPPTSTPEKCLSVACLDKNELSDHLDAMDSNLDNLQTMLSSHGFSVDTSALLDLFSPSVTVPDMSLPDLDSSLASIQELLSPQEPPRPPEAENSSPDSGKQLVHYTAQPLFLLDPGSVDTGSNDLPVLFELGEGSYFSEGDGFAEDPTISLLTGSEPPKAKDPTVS
ELF4, sequence (Q99607 whole entry): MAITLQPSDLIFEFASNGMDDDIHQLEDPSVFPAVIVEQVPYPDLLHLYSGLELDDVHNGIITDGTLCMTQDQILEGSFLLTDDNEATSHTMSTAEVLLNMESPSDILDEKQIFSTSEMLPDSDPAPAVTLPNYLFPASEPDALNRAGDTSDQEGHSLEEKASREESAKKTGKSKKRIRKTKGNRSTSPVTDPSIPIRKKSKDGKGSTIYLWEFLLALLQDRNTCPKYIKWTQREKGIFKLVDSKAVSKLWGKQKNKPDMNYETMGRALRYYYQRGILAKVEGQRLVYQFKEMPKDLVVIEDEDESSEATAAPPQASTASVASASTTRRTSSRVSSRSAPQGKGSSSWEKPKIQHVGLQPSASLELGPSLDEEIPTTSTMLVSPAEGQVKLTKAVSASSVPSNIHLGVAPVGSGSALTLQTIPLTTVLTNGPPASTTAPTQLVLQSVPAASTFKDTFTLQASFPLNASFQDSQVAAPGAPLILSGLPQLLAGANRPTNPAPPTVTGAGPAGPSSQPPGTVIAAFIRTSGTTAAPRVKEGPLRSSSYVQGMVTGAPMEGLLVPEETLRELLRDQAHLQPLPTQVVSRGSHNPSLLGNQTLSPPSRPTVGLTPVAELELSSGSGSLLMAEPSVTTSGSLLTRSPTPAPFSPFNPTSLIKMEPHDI
CRX, sequence (O43186 whole entry): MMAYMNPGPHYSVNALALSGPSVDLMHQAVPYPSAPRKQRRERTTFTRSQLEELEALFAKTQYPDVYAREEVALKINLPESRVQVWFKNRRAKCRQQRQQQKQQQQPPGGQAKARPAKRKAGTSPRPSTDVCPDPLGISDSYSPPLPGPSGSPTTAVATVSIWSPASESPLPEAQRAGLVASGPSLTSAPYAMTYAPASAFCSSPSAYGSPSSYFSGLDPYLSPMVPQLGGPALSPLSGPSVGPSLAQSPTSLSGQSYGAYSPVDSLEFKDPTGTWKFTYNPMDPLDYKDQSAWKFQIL

Turning to TAGTAT, the binding signal with FEV was 1.28 fold enrichment (6-mer frequency, TF over GST control); with ETV5, 1.33 fold enrichment (6-mer frequency, TF over GST control); with HSF1, 1.55 fold enrichment (6-mer frequency, TF over GST control); with SPIC, 1.43 fold enrichment (6-mer frequency, TF over GST control); with ELF4 it was 1.3 fold enrichment (6-mer frequency, TF over GST control); with ELK4, 1.31 fold enrichment (6-mer frequency, TF over GST control). For the same sequence, the binding signal with ETV2 is 1.34 fold enrichment (6-mer frequency, TF over GST control); with ELF3, 1.3 fold enrichment (6-mer frequency, TF over GST control); with CRX it was 1.68 fold enrichment (6-mer frequency, TF over GST control); with ETV1 it was 1.23 fold enrichment (6-mer frequency, TF over GST control); with ERF it was 1.29 fold enrichment (6-mer frequency, TF over GST control); with ETV3L it was 1.23 fold enrichment (6-mer frequency, TF over GST control). For the same sequence, the binding signal with ETS2 was 1.27 fold enrichment (6-mer frequency, TF over GST control); with SPDEF, 1.15 fold enrichment (6-mer frequency, TF over GST control); with ETV7 it was 1.44 fold enrichment (6-mer frequency, TF over GST control); with ELF5, 1.25 fold enrichment (6-mer frequency, TF over GST control); with ETV3 it was 1.26 fold enrichment (6-mer frequency, TF over GST control); in the experiment with ETV6, 1.29 fold enrichment (6-mer frequency, TF over GST control).
